According to PubChem BioAssay:
Calls of active or inactive are those of the source. Unless noted, the rule behind the calls is not given here.

Columns and labels:
[1] = compounds binding Alexa647 anti-His antibody – biochemical, small-molecule microarray, 635 nm fluorescence, artefact control for SMM control protein annotation, primary screen (AID 1128); details: higher = more signal;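 note: score merges feature fluorescence with signal-to-noise for each printed compound spot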
[2] = tested on: Human papillomavirus type 1a E7 protein (residues 1-88); assay: HPV1a E7 small-molecule binders, primary screen, biochemical, small-molecule microarray, residues 1-88, 635 nm (AID 1129); details: small-molecule microarray binding, fluorescence 635 nm; higher = more signal
[3] = target: Focal adhesion kinase 1 (Homo sapiens) (UniProt Q05397); assay: PTK2 protein binding on printed compound slides – biochemical, small-molecule microarray, 635/667 nm fluorescence, BSA, DTT, primary screen (AID 1130); details: 635 nm fluorescence, higher = more signal;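 note: composite of spot emission at 667 nm and signal to noise over triplicate slides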
[4] = tested on: Fibrinogen (Alexa647-labelled); assay: Alexa647-fibrinogen binding to printed small molecules – biochemical, small-molecule microarray, 635/667 nm fluorescence, artefact control for SMM control-protein annotation, profiling panel (AID 1131); details: fibrinogen-A647 binding fluorescence, higher = more signal;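 note: z-score merges 667 nm fluorescence with per-spot signal-to-noise over triplicate slides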
[5] = target: Follistatin (Homo sapiens) (UniProt P19883); assay: FST protein binding to printed compounds – biochemical, small-molecule microarray, 635/667 nm fluorescence, primary screen (AID 1132); details: 635 nm fluorescence, higher = more signal
[6] = target: Fibroblast growth factor 2 (Homo sapiens) (UniProt P09038); assay: basic fibroblast growth factor binding to printed compounds – biochemical, small-molecule microarray, 635/667 nm fluorescence, primary screen (AID 1133); details: FGF2, fluorescence 635/667, higher = more signal
[7] = JC-1 mitochondrial potential readout, lung cancer cells – cell-based, A549, JC-1 fluorescence, basal, 24 h, 100 nL, profiling panel (AID 1138); details: higher = more signal;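 note: A549 lung adenocarcinoma cells under basal conditions with no added stimulus; test concentration not given here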
[8] = tested on: Lefty1; assay: Lefty1 protein binding to printed compounds – biochemical, small-molecule microarray, 635/667 nm fluorescence, primary screen (AID 1139); details: fluorescence 635/667, higher = more signal
[9] = tested on: wheat germ agglutinin (Triticum aestivum), Alexa647-labelled; assay: Alexa647-WGA lectin binding to printed small molecules – biochemical, small-molecule microarray, 635/667 nm fluorescence, artefact control for SMM control-protein annotation, profiling panel (AID 1140); details: WGA-A647 binding, 635 nm fluorescence, higher = more signal;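 note: score merges 667 nm feature emission with signal to noise over triplicate slides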
[10] = target: Luciferin 4-monooxygenase (Photinus pyralis) (UniProt P08659); assay: inhibition of purified Photinus pyralis luciferase – biochemical, luminescence, purified enzyme, 2006 set, primary screen (AID 1141); details: purified firefly luciferase, SteadyGlo luminescence, 30 min; higher = more signal, called active from +8 up or from −8 down;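 note: cell-free assay with purified firefly luciferase at 100 ng per well in PBS; test concentration not given here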
[11] = tested on: Wnt5a (protein binding on small-molecule microarray); assay: small molecules binding Wnt5a protein – biophysical, small-molecule microarray, 635/667 nm fluorescence, primary screen (AID 1142); details: 635 nm fluorescence, higher = more signal;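 note: fluorescence read at 667 nm with signal to noise per printed feature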
[12] = ATP-based viability of Huh7 replicon cells – cell-based, CellTiter-Glo luminescence, basal, 48 h, cytotoxicity control for HCV replication inhibitor project, primary screen (AID 1143); details: higher = more signal, called active from +8 up or from −8 down;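 note: Huh7 hepatoma cells carrying a hepatitis C replication reporter with no stimulus; test concentration not given here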
[13] = Pseudomonas biofilm growth suppression – PAO1 strain, BacTiter-Glo luminescence, LB-PBS, primary screen (AID 1144); details: P. aeruginosa PAO1 biofilm, 12 h, higher = more signal
[14] = basal CRE-LacZ reporter activity in PC12 – cell-based, unstimulated, primary screen (AID 1145); details: no forskolin, luminescence, 4.5 h, higher = more signal, called active from +8 up or from −8 down
[15] = forskolin-driven CRE-LacZ activity in PC12 – cell-based, CRE-LacZ reporter, forskolin-stimulated, primary screen (AID 1146); details: luminescence, 4.5 h, higher = more signal, called active from +8 up or from −8 down;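 note: PC12 cells with 6xCRE LacZ reporter stimulated by forskolin 10 µM; beta-galactosidase reporter signal reflecting CREB driven transcription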
[16] = target: Streptavidin (Streptomyces avidinii) (UniProt P22629); assay: compounds binding control protein streptavidin – biophysical, small-molecule microarray, 635/667 nm fluorescence, artefact control for SMM compound annotation, primary screen (AID 1147); details: higher = more signal;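 note: signal reflects streptavidin binding to arrayed compounds as a control protein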
[17] = probe aInhba binding on compound microarray – biochemical, small-molecule microarray, 635/667 nm fluorescence, primary screen (AID 1148); details: higher = more signal;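 note: score merges 667nm spot fluorescence with signal-to-noise for antibody binding to printed compounds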
[18] = target: Torsin-1A (Homo sapiens) (UniProt O14656); assay: TOR1A wild-type binding on microarray – cell lysate, small-molecule microarray, lysate, 635/667 nm, primary screen (AID 1149); details: COS7 hTOR1A-WT lysate, 635 nm fluorescence, higher = more signal
[19] = target: Torsin-1A (Homo sapiens) (UniProt O14656); assay: torsin A mutant lysate binding on microarrays – cell lysate, small-molecule microarray, COS7 lysate, 635/667 nm fluorescence, primary screen (AID 1150); details: COS7 hTOR1A mutant lysate, 635 nm fluorescence, higher = more signal;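 note: score pools 667 nm emission and signal to noise measuring lysate protein binding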
[20] = tested on: Sonic hedgehog protein (Shh); assay: Sonic hedgehog microarray binding compounds – biochemical, small-molecule microarray, 635/667 nm fluorescence, primary screen (AID 1151); details: 635 nm fluorescence, higher = more signal;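 note: Shh protein binding to compounds spotted on small-molecule microarray slides; score combines spot fluorescence intensity with signal-to-noise across triplicate slides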

Chain of Fibroblast growth factor 2 (Homo sapiens) (P09038 whole entry, looked up): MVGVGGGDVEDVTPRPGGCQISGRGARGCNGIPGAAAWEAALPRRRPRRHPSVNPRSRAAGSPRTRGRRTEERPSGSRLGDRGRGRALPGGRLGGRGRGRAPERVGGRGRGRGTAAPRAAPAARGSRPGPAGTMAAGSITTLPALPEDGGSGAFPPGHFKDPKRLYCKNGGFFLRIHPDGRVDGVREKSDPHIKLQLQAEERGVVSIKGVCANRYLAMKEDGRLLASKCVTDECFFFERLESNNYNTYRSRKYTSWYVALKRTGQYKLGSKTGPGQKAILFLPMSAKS
Chain of Focal adhesion kinase 1 (Homo sapiens) (Q05397 whole entry, looked up): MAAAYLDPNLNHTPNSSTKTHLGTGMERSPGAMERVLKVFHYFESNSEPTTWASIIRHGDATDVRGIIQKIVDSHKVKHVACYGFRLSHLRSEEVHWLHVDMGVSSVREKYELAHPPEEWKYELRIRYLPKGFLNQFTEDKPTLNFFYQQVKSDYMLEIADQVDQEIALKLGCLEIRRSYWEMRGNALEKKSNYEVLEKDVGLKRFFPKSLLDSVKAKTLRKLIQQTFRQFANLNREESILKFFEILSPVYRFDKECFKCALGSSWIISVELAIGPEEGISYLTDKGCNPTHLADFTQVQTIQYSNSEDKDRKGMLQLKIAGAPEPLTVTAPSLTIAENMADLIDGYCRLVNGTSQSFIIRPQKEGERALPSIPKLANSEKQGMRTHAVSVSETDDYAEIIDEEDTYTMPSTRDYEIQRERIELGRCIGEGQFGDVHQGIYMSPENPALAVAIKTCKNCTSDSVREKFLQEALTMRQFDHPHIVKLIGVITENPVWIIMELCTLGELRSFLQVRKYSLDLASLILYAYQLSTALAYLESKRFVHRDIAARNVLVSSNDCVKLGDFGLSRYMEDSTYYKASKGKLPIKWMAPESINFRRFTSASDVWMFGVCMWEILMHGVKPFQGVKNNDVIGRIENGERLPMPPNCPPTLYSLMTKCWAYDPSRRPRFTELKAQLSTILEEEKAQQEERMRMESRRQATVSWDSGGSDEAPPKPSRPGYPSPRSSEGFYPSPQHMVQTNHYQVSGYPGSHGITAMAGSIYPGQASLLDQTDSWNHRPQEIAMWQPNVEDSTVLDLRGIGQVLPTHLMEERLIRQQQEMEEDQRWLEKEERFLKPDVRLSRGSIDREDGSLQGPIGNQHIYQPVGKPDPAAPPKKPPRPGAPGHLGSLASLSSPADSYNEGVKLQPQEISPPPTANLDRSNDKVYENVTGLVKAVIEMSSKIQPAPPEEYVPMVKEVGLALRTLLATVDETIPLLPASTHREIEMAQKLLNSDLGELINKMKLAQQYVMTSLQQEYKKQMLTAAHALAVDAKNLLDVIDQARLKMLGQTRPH
Chain of Follistatin (Homo sapiens) (P19883 whole entry, looked up): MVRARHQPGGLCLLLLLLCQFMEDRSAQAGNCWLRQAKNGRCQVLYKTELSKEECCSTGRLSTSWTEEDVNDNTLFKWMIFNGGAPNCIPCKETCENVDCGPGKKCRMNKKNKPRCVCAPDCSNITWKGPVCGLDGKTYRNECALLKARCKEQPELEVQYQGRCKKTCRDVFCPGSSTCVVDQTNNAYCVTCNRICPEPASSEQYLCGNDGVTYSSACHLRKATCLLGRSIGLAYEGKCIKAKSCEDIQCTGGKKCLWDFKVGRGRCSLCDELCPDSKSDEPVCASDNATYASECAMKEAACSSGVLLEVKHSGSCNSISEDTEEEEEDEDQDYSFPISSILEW
Chain of Streptavidin (Streptomyces avidinii) (P22629 whole entry, looked up): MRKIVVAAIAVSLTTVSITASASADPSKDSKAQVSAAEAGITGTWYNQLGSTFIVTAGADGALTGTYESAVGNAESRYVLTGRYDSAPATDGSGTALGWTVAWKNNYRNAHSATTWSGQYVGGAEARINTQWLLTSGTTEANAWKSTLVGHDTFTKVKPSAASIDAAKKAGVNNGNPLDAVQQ
Chain of Torsin-1A (Homo sapiens) (O14656 whole entry, looked up): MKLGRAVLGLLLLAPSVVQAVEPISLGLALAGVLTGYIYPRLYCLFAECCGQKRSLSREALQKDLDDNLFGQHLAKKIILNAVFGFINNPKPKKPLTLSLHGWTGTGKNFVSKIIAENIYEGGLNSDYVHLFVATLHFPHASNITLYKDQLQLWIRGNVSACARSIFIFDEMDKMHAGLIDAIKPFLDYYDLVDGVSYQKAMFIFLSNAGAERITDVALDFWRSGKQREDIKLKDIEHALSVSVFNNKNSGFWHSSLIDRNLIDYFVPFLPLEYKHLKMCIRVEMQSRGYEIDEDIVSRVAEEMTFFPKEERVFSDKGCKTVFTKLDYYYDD
Chain of Luciferin 4-monooxygenase (Photinus pyralis) (P08659 whole entry, looked up): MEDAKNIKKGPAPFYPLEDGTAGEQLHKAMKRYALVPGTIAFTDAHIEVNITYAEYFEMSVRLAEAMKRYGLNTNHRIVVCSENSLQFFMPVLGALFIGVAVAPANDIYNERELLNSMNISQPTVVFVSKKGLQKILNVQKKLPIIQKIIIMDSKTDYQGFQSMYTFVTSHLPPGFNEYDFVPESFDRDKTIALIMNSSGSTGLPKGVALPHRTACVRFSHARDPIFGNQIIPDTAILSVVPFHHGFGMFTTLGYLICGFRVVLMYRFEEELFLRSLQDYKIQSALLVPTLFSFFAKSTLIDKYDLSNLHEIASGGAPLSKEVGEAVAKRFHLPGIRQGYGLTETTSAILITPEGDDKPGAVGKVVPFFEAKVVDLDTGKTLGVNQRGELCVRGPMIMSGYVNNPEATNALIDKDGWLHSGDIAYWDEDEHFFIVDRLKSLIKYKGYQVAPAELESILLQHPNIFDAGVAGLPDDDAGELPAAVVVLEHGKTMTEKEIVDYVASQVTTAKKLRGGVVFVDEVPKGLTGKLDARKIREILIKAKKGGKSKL

| Compound | composite z-score [1] | composite z-score [2] | composite z-score [3] | composite z-score [4] | composite z-score [5] | composite z-score [6] | z-score [7] | composite z-score [8] | composite z-score [9] | z-score [10] | composite z-score [11] | z-score [12] | z-score [13] | z-score [14] | z-score [15] | composite z-score [16] | composite z-score [17] | composite z-score [18] | composite z-score [19] | composite z-score [20] |
| --- | --- | --- | --- | --- | --- | --- | --- | --- | --- | --- | --- | --- | --- | --- | --- | --- | --- | --- | --- | --- |
| CCC(CC)C(O)C1C=CC2C(=O)N(c3ccccc3)C(=O)C2N1Nc1ccc(C#N)cc1 (stereo not given) | 1.74 | 1.27 | 0.813 | 0.991 | 0.816 | -0.177 | -0.111 | 0.0695 | 1.21 | -0.27 (inactive) | 0.658 | 0.625 (inactive) | -0.939 (inactive) | 1.01 (inactive) | 0.435 (inactive) | 1.24 | 0.75 | 0.223 | 0.775 | -0.41 |
| CC(C)OC(=O)CC(=O)CC(O)c1ccc(C#N)cc1 (stereo not given) | 0.548 | 1.14 | 0.762 | 1.04 | -0.337 | -0.581 | 0.409 | -0.783 | 0.731 | 0.902 (inactive) | -0.0818 | -1.68 (inactive) | -0.577 (inactive) | -0.583 (inactive) | -1.27 (inactive) | -0.425 | 0.0816 | 2.11 | 2 | -0.305 |
| C=CCNC(=O)[C@@H]1[C@H]2C(=O)O[C@H](c3ccccc3)[C@H](c3ccccc3)N2[C@H](c2ccccc2OCCO)[C@@]12C(=O)Nc1ccc(C#CC3=CCCCC3)cc12 | 1.57 | 1.22 | 0.683 | 0.9 | 1.21 | 1.02 | -1.55 | 1.12 | 0.971 | -1.48 (inactive) | 0.248 | -6.58 (inactive) | -1.43 (inactive) | -1.42 (inactive) | -1.45 (inactive) | 0.562 | 0.592 | 0.192 | 0.255 | 1.91 |
| CCOC(=O)C[C@H]1[C@H](OC(=O)Cc2ccc3c(c2)OCO3)[C@@H](NC(=O)C2CCCCC2)c2cc(OCCCO)ccc2N1C(=O)Cc1ccc(OC)cc1 | 0.135 | 0.807 | 0.673 | 0.66 | 0.139 | 0.221 | 2.5 | 0.333 | 0.0679 | -1.27 (inactive) | 0.142 | -1.15 (inactive) | -0.0589 (inactive) | 6.93 (inactive) | -0.943 (inactive) | 0.219 | 0.0301 | 0.146 | 0.511 | 0.541 |
| COc1ccc(C(O)C2C=CC3C(=O)NC(=O)C3N2Nc2ccccn2)cc1OCc1ccccc1 (stereo not given) | 0.834 | 0.502 | -0.0511 | 0.816 | -0.101 | -1.37 | 1.73 | -0.168 | 0.532 | 0.24 (inactive) | -0.125 | 0.716 (inactive) | -0.484 (inactive) | 0.629 (inactive) | 0.124 (inactive) | 0.428 | -0.0256 | -0.209 | 0.435 | 0.0157 |
| C[N+](C)(C)CCCCCCNC(=O)[C@H]1C[C@H]2C(=O)N3CCC[C@H]3C(=O)N2[C@H]1c1ccc(O)cc1 | -0.167 | 0.0132 | -0.166 | -0.876 | 1.14 | 0.693 | -1.39 | 1.12 | -0.411 | 0.908 (inactive) | -0.214 | -2.61 (inactive) | -0.911 (inactive) | -0.813 (inactive) | -0.935 (inactive) | -0.715 | 0.0184 | 0.0048 | 0.599 | 1.92 |
| CC1=C2[C@@H](CCc3ccccc3)OB(O)C[C@@H]2n2c(=O)n(-c3ccccc3)c(=O)n2C1 | 0.324 | 0.479 | 0.233 | 0.923 | 0.794 | 0.618 | 0.235 | 0.897 | 0.0099 | -0.85 (inactive) | 0.207 | -0.382 (inactive) | 0.909 (inactive) | 0.402 (inactive) | -0.826 (inactive) | 0.156 | -0.0405 | 0.0316 | 0.111 | 0.724 |
| CCCN1C(=O)[C@@]2(CCC(=O)OC(C)(C)C)N=C(c3ccc(OCCCO)cc3)O[C@H]2c2ccccc21 | 2.6 | 0.999 | 0.677 | 0.274 | 1.4 | 1.53 | 1.13 | 0.691 | 0.133 | -2.45 (inactive) | 0.399 | -4.47 (inactive) | -1.36 (inactive) | 1.46 (inactive) | -1.6 (inactive) | 0.0808 | 0.0319 | -0.0821 | 0.408 | 1.5 |
| CCOC(=O)[C@H]1C/C=C/C[C@H](C(=O)OCC)C(=O)O[C@H]2[C@@H](OC)O[C@H](CO)[C@@H](OC(=O)Nc3ccc4c(c3)OCO4)[C@@H]2OC1=O | 2.08 | 1.2 | 0.528 | 0.485 | -0.114 | 0.254 | -1.25 | 0.403 | -0.115 | -1.93 (inactive) | 0.285 | -6.55 (inactive) | -0.353 (inactive) | 0.484 (inactive) | -1.61 (inactive) | -0.0265 | 0.0342 | 0.687 | 0.126 | 0.903 |
| CCOC(=O)C1=CC[C@@H](c2ccccc2Cl)N(S(=O)(=O)c2ccc(C)cc2)C1 | 1.15 | 1.18 | 1.29 | 0.838 | 0.37 | 0.163 | 2.73 | -0.612 | 0.91 | 0.614 (inactive) | 0.149 | -5.35 (inactive) | -0.602 (inactive) | 0.173 (inactive) | -0.0077 (inactive) | 0.884 | 0.0569 | 0.623 | 0.738 | -0.53 |
